Source: PubChem (Broad Institute)
Wnt bcat act: Wnt/beta-catenin pathway activators, primary screen, cell-based, plate reader, single point; Wnt/beta-catenin reporter cell assay, activator; activation, % at 9.35 µM; actives 1.2% (n = 300,000); AID 743398, 2014; in the data active = activation above about 30%, passing the limit was not always enough; inconclusive = no clear call, values can overlap the other calls;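 note: 0% = neutral control wells and 100% = positive control wells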
C2C12 statin: suppressors of statin myotoxicity in C2C12 myotubes, primary screen, cell-based, single point, plate reader | rescue of ATP level, % at 7.49 µM | C2C12 myotubes + simvastatin, ATP luminescence, 48 h; scaled: DMSO 0, geranylgeraniol control 100 | AID 602340, 2012 | actives 0.78% (n = 330,000);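 active = mean ATP rescue above about 67%, or every replicate alone reaching that limit, limit read from the data, passing the limit was not always enough; inconclusive = no clear call, values can overlap the other calls; inactive = mean under the limit and some replicate under it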;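 note: myotubes were challenged with 10 µM simvastatin during compound exposure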
esBAF inh: Bmi1 luciferase reporter increase in mESCs, primary screen, esBAF inhibitor project, mouse ES cells, Bmi1 luciferase knock-in, single point; AID 602393, 2012; 24 h; 100% = twice the neutral-well signal; actives 2% (n = 350,000); reporter increase, % at 12.5 µM; in the data active = activation above about 40%; inconclusive = no clear call, values can overlap the other calls;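 note: 0% = median of the plate's neutral control wells and 100% = double that signal; a rise in the Bmi1 reporter signal indicates esBAF inhibition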
MITF act: activators of MITF-driven TRPM1 promoter reporter, primary screen, cell-based, SK-MEL-5, luciferase, single point; SK-MEL-5 TRPM1-promoter luciferase, 24 h; % of positive control, neutral wells = 0; activation, % at 12.5 µM; actives 0.75% (n = 300,000); AID 588334, 2011;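 active = mean activation of at least 80% with every replicate also reaching 80%; inconclusive = mean reaches 80% but some replicate falls short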;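 note: 0% = neutral control wells and 100% = parthenolide positive control wells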
Active calls of the source: *; ? = inconclusive; / = no result shown. Rows were chosen to be rich in hits. Some 3% of all compounds tested hit in one or more screens of this group.

SMILES	Wnt bcat act	C2C12 statin	esBAF inh	MITF act
CS(=O)(=O)N1[C@H](C#N)[C@@H](c2ccc(C#CC3CCCC3)cc2)[C@@H]1CO	/	-2.3	2.6	/
CCOC(=O)N1CCN(C(=O)C2CC(c3ccccc3OC)=NO2)CC1 (stereo unspecified)	-2.3	105.9*	6.1	6.0
Cc1ccc(NC(=S)NC(=O)c2ccc(Br)o2)c(C)c1	8.6	/	/	87.6*
O=C(C[C@H]1CC[C@@H]2[C@H](COC[C@@H](O)CN2S(=O)(=O)c2ccc(Cl)cc2)O1)N[C@H]1CCN(Cc2ccccc2)C1	/	5.1	-2.1	/
CC(SC1=NCCS1)C(=O)Nc1nnc(-c2ccc(Cl)cc2)s1 (stereo unspecified)	5.5	-2.3	43.0*	45.8
COc1cccc(-c2ccc3n(c2=O)C[C@H]2[C@H](CO)[C@@H](C(=O)N4CCOCC4)N[C@@H]32)c1	/	3.7	0.6	/
Cc1cc(NC(=O)CCC(=O)N(CCC(C)C)C(C(=O)NC2CCCC2)c2cccnc2)no1 (stereo unspecified)	-1.9	104.6*	-6.9	0.2
C[C@@H]1CCCCO[C@@H](CN(C)C(=O)c2ccccc2)[C@H](C)CN([C@H](C)CO)C(=O)c2cc(NS(=O)(=O)c3cccs3)ccc2O1	/	28.7	4.9	/
Cc1ccc(-c2nc(-c3ccncc3)no2)cc1Cl	8.5	5.0	33.7	/
C[C@@H]1CCCCO[C@H](CN(C)Cc2ccc3c(c2)OCO3)[C@@H](C)CN([C@H](C)CO)C(=O)c2cc(NC(=O)Nc3ccccc3)ccc2O1	/	/	-1.6	/
COc1ccc(C(=O)Nc2cnc(NC(=O)c3cccs3)cc2C)cc1	6.1	18.0	46.9*	14.3
CCCNC(=O)C[C@@H]1CC[C@@H]2[C@H](COC[C@H](O)CN2C(=O)c2cccnc2)O1	/	-5.8	1.4	/
Cc1noc(C)c1NC(=O)Nc1ccc2c(c1)CC(=O)N([C@@H](C)CO)C[C@@H](C)[C@@H](CN(C)C)O2	/	5.3	-7.6	/
CCn1c(SCC(=O)Nc2ccccc2F)nnc1-c1cnccn1	1.3	-4.0	-3.5	11.3
C[C@H](CO)N1C[C@H](C)[C@@H](CN(C)Cc2ccc(C(F)(F)F)cc2)Oc2ccc(N(C)C)cc2CC1=O	/	18.8	3.5	/
OC(CN1C2=NCCN2c2ccccc21)c1ccccc1 (stereo unspecified)	-1.7	3.8	6.8	1.1
COc1cccc(C#Cc2cnc3c(c2)C(=O)N([C@H](C)CO)C[C@H](C)[C@@H](CN(C)C(=O)C2CC2)O3)c1	/	3.9	-5.5	/
Oc1ccc(-c2cnc3ccccc3n2)cc1	52.6*	/	/	?
CCOC(=O)Nc1ccc(C)cc1Br	-2.2	107.8*	-0.5	8.7
COc1ccc(-c2cn(-c3ccccc3)c(=S)[nH]2)cc1OC	5.3	-10.9	43.6*	17.0
CCC(=O)Nc1nnc(-c2cccs2)s1	-1.6	/	/	8.4
C[C@@H]1CN([C@@H](C)CO)C(=O)c2cc(C#CC3CCCCC3)cnc2O[C@H]1CN(C)S(C)(=O)=O	/	53.3	8.1	/
N#C/C(=C(/O)CN1CCCCC1)c1nc(-c2ccc(Cl)cc2)cs1	/	-66.1	59.9*	37.6
COc1ccc2cc(-c3ccccc3)ncc2c1	32.0*	-11.6	1.8	39.6
Cc1ccc(C(=O)NC(C)CCc2ccccc2)cc1S(=O)(=O)N1CCOCC1 (stereo unspecified)	-3.3	-4.1	12.1	-17.4
SMILES	Wnt bcat act	C2C12 statin	esBAF inh	MITF act
O=C(c1cc2cc(Cl)ccc2o1)N1CCCCCC1	-1.1	5.1	65.0*	129.8*
CC(=O)N(C)C[C@@H]1Oc2ncc(-c3ccccc3C)cc2C(=O)N([C@@H](C)CO)C[C@H]1C	/	3.1	-0.3	/
CCN(CC(=O)NCc1ccc(F)cc1)C(=O)c1ccc(COc2ccccc2)cc1	0.0	-14.4	56.7*	45.1
Oc1ccc(Nc2ncnc3scc(-c4ccccc4)c23)cc1	-0.7	/	/	-13.5
Cc1ccc(C2=CC(=O)CC(C)(C)C2=O)cc1	-0.3	/	/	/
Cc1ccc(C)c(NC(=O)[C@@H]2CCCN2S(=O)(=O)c2ccccc2F)c1	-7.1	7.1	16.8	0.1
O=C(Nc1ccc2c(c1)OCCO2)c1ccccn1	/	-35.0	-69.2	-31.5
CCCC(=O)Nc1nnc(-c2ccco2)s1	3.4	/	21.9	62.5
CN(C)c1ccc(NC(=O)c2ccc3nc[nH]c3c2)cc1	22.1	-4.2	47.6*	71.5
CCN(CC(=O)Nc1ccc2c(c1)OCCO2)C(=O)c1ccc(Cl)cc1Cl	24.8	20.7	71.0*	108.8*
Cc1ccc(S(=O)(=O)N(C(=O)c2ccncc2)c2ccc(OC(=O)c3ccncc3)cc2)c(C)c1	-1.1	/	/	-7.6
O=C(C[C@H]1C[C@@H]2c3cc(NC(=O)NC4CCCCC4)ccc3O[C@@H]2[C@@H](CO)O1)NCC1CC1	/	-5.3	-0.5	/
Cc1ccc(S(=O)(=O)Nc2cccc3c2O[C@@H](CN(C)Cc2ccc(C(F)(F)F)cc2)[C@H](C)CN([C@H](C)CO)C3=O)cc1	/	101.5*	-1.2	/
COc1ccc(NC(=O)CN(C)S(=O)(=O)c2cccs2)cc1	-2.6	3.1	48.8*	12.3
CC(C)CC(=O)Nc1ccc2nn(-c3ccccc3)nc2c1	?	/	/	99.5*
COc1ccccc1Nc1nc(-c2sc(NC(=O)c3ccccc3)nc2C)cs1	1.5	-12.9	15.9	3.3
Cc1cccc(-n2ncc3c(N)ncnc32)c1	5.9	-3.9	26.9	2.0
Cc1ccc(NC(=O)CS(=O)c2ccccc2N)c(C)c1 (stereo unspecified)	-2.9	6.7	50.4*	14.4
O=C(Nc1ccccc1C(=O)NC1CCCCC1)c1ccccc1	-14.1	-20.0	-8.1	0.8
O=C1OC(c2ccccc2)=N/C1=C\N1CCCCC1	-1.1	23.1	85.3*	85.6*
CCOC(=O)CSc1nc2cc(OCC)ccc2cc1C#N	/	1.3	61.8*	/
C[C@@H]1CN([C@@H](C)CO)C(=O)c2cccc(NC(=O)Nc3ccc4c(c3)OCO4)c2O[C@H]1CN(C)S(=O)(=O)c1cccs1	/	3.5	16.7	/
CC(=O)Nc1ccccc1OCc1nnc(-c2ccc(Cl)cc2)o1	0.6	8.3	65.7*	8.4
CC(=O)N1N=C(c2ccc(C)cc2)OC1c1ccc(Br)cc1 (stereo unspecified)	12.5	2.1	37.8	89.9*
COc1cc2cnc(C3=CCCCC3)cc2cc1OC	11.2	-0.8	24.5	23.6
CC(C)c1nnc(NC(=O)COc2ccccc2[N+](=O)[O-])s1	21.1	/	/	/
O=C(Nc1ccccn1)c1cccc(S(=O)(=O)N2CCOCC2)c1	/	-7.7	-7.3	0.8
COC(=O)c1ccccc1NC(=O)c1cc(C2CC2)on1	6.5	-1.6	17.1	-13.4
CN(Cc1ccccc1)S(=O)(=O)c1ccc(Cl)c(C(=O)NCCCN2CCOCC2)c1	57.3*	0.2	-2.4	-2.7
